We go through 20 compounds from PubChem BioAssay.

A number with no mark means an inactive call. For some of these results: Potency and affinity values are given separately. The source made the active and inactive calls. Unless noted, how the calls were made is not given here.

Assay [1] is described as follows: antimalarial activity against Dd2 strain (AID 2302;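 active means growth inhibition above 50% at the single 2 µM test dose, taken to imply half-maximal potency below 2 µM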;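 further: 0% = DMSO untreated growth and 100% = chloroquine plus artemisinin killed control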). Particulars: P. falciparum Dd2 in RBCs, LDH growth readout, 72 h; at 2 µM; hits give high values.
The nature of assay [2]: HepG2 cytotoxicity, primary screen, cytotoxicity control for P. falciparum antimalarial project, cell-based, ATP luminescence (AID 2303;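 active means inhibition above 50%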;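 further: 0% = DMSO wells and 100% = digitonin-killed cells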). Particulars: HepG2 viability, 24-48 h, at 10 µM, hits give high values.
The target of assay [3] is L-lactate dehydrogenase (Plasmodium falciparum (isolate CDC / Honduras)) (UniProt Q27743). Nature of the assay: PfLDH activity inhibition – cell lysate, 3D7 strain, counter-screen for P. falciparum growth inhibition project (AID 2304).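 Further: 0% = vehicle and 100% = reference inhibitor.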 To be noted: P. falciparum 3D7 crude extract, LDH APAD/NBT absorbance; at 2 µM; hits give high values. For orientation: Counterscreens check selectivity or assay interference.
Sequence of L-lactate dehydrogenase (Plasmodium falciparum (isolate CDC / Honduras)) (Q27743 whole entry, looked up): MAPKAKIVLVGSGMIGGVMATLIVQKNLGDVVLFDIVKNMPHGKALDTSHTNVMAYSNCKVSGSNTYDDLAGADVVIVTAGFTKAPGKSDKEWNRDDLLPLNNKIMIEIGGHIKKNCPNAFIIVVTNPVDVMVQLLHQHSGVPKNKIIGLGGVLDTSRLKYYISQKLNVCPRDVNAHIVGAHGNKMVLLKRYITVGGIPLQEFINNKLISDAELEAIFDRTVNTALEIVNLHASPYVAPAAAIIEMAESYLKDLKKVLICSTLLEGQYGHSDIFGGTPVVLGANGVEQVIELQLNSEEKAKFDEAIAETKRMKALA

Assay [4] is described as follows: inhibition of 3D7 malaria parasite growth – strain 3D7 (AID 2306).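 Further: 0% = DMSO wells and 100% = chloroquine plus artemisinin control wells.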 Particulars: P. falciparum 3D7 erythrocytic growth, LDH absorbance, 72 h; at 2 µM; hits give high values.
The target in assay [5] is Calcium-dependent protein kinase 1 (Plasmodium falciparum (isolate 3D7)) (UniProt P62344). Nature of the assay: PfCDPK1 kinase inhibitors, biochemical, TCAMS library (AID 1159585; cut-off not given, nearly all actives have IC50 up to about 0.98 µM;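 further: inhibitors leave more ATP so luminescence rises with inhibition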). To be noted: recombinant PfCDPK1, Kinase-Glo ATP depletion luminescence.
Sequence of Calcium-dependent protein kinase 1 (Plasmodium falciparum (isolate 3D7)) (P62344 whole entry, looked up): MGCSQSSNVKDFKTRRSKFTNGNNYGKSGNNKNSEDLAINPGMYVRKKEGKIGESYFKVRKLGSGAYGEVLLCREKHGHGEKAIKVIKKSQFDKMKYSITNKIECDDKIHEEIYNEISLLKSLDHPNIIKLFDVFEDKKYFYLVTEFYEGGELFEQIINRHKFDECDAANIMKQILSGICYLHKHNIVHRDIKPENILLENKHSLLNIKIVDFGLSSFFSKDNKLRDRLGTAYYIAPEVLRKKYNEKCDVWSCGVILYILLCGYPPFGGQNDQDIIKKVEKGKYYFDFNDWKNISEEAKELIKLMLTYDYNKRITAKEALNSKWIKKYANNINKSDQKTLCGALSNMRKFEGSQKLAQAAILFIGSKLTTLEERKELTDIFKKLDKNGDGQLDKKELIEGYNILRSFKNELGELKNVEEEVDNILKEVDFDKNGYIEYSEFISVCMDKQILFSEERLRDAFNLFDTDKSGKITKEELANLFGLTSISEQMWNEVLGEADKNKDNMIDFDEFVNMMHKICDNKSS
Assay [6] has as its target Plasmodium falciparum protein kinase 6 (PK6, PF3D7_1337100) (UniProt Q8IDW1). Nature of the assay: PfPK6 kinase inhibitors, biochemical, TCAMS library (AID 1159586). To be noted: recombinant PfPK6, Kinase-Glo ATP depletion luminescence.
For assay [7], the target named is Protein kinase 7 (PK7), Plasmodium falciparum 3D7 (PF3D7_0213400) (UniProt Q7YTF7). Nature of the assay: inhibition of Plasmodium PK7 catalytic activity – biochemical, TCAMS antimalarial set, Kinase-Glo luminescence (AID 1159587). To be noted: recombinant PfPK7, Kinase-Glo ATP depletion luminescence.
Sequence of Protein kinase 7 (PK7), Plasmodium falciparum 3D7 (PF3D7_0213400) (Q7YTF7 1-343): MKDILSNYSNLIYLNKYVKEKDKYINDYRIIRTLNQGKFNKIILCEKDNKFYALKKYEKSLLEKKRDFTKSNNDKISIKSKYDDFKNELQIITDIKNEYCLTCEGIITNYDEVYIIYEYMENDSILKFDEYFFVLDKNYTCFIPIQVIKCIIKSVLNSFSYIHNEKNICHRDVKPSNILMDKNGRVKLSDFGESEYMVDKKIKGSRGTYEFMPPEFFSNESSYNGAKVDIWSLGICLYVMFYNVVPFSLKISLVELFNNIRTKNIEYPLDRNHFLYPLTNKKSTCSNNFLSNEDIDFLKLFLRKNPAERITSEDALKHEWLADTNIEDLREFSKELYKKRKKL
Assay [8] has as its target Calcium-dependent protein kinase 4 (Plasmodium falciparum (isolate 3D7)) (UniProt Q8IBS5). Nature of the assay: PfCDPK4 kinase inhibitors, biochemical, TCAMS library (AID 1159588; cut-off not given, nearly all actives have IC50 up to about 0.91 µM). Particulars: recombinant PfCDPK4, Kinase-Glo ATP depletion luminescence. Background: Kinase-Glo reads ATP consumption through a luciferase reaction.

Sequence of Calcium-dependent protein kinase 4 (Plasmodium falciparum (isolate 3D7)) (Q8IBS5 whole entry, looked up): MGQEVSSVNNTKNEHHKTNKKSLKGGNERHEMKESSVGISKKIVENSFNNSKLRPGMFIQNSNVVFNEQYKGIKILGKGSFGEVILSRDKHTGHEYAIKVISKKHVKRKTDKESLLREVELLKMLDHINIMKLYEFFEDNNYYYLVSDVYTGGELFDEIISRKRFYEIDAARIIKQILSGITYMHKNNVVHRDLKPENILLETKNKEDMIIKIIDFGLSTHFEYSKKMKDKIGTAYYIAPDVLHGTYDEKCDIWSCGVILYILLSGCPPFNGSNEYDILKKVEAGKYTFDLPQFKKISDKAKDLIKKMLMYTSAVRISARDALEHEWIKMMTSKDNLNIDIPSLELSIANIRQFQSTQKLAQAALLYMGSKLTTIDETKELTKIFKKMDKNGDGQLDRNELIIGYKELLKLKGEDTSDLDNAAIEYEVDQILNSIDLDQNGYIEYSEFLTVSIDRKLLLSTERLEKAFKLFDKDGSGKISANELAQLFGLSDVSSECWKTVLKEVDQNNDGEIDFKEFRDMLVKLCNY
Sequence of Plasmodium falciparum protein kinase 6 (PK6, PF3D7_1337100) (Q8IDW1 1-305): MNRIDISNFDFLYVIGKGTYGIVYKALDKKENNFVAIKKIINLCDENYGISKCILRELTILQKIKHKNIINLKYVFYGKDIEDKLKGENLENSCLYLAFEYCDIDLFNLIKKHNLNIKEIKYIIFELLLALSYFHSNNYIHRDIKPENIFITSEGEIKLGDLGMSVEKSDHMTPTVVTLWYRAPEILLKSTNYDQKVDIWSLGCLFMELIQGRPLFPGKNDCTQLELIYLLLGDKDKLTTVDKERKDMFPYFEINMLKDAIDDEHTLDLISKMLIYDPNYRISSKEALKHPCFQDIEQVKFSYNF

With `CC(C)N(CC(=O)c1ccc(O)c(C(=O)O)c1)Cc1ccccc1`, the growth inhibition was 26% in assay [1] and 97% (active) in assay [4]. In addition, the inhibition in assay [2] and in assay [3] was -7% each time. In addition, the outcome in assay [5], in assay [6], in assay [7] and in assay [8] was inactive.
In the case of `CC(C)(C)SCC(O)Cn1c2ccc(Br)cc2c2cc(Br)ccc21` (stereo not given), the growth inhibition was 79% (active) in assay [1] and 87% (active) in assay [4]. The inhibition in assay [2] is 4%; in assay [3], 1%. In addition, the outcome in assay [5], in assay [6], in assay [7] and in assay [8] was inactive.
As to `CC(C)(C)c1cc(C(=O)N2CCN(c3cnccn3)CC2)n(Cc2ccccc2)n1`, the growth inhibition in assay [1] was 33%; in assay [4], 92% (active). For the same compound, the inhibition was -1% in assay [2] and -4% in assay [3]. Further, the outcome in assay [5], in assay [6], in assay [7] and in assay [8] was inactive.
For `O=C(Nc1cccc(CN2CCCN(Cc3ncc[nH]3)CC2)c1)c1ccc2ccccc2c1`, the results for the growth inhibition in assay [1] and in assay [4] were 2% and 100% (active), respectively. In addition, the values for the inhibition in assay [2] and in assay [3] were 13% and -1%, respectively. Besides, the outcome in assay [5], in assay [6], in assay [7] and in assay [8] was inactive.
As to `O=C(Nc1ccc(F)cc1)c1nc2ccccc2nc1Cl`, the growth inhibition in assay [1] was 62% (active); in assay [4], 80% (active). The inhibition in assay [2] was 44%; in assay [3], -1%. In addition, the result in assay [5], in assay [6], in assay [7] and in assay [8] was inactive.
Consider `Cc1[nH]c(C)c(-c2ccc(-c3ccc(OC(F)(F)F)cc3)cc2)c(=O)c1Cl`, for which the results for the growth inhibition in assay [1] and in assay [4] were 97% (active) and 98% (active), respectively. Also, the inhibition in assay [2] was 24%; in assay [3], 1%. In addition, the outcome in assay [5], in assay [6], in assay [7] and in assay [8] was inactive.
Consider `Cc1cc(C(=O)Nc2nc(-c3ccccn3)nc3ccsc23)no1`, for which the growth inhibition is 90% (active) in assay [1] and 98% (active) in assay [4]. In addition, the figures for the inhibition in assay [2] and in assay [3] were 44% and 0%, respectively. In addition, the outcome in assay [5], in assay [6], in assay [7] and in assay [8] was inactive.
Regarding `CCN(CC)CCCNc1nccc(N2CCc3ncnc(Nc4ccc(OCc5cccc(F)c5)c(Cl)c4)c3C2)n1`, the values for the growth inhibition in assay [1] and in assay [4] were 95% (active) and 101% (active), respectively. The inhibition is 100% (active) in assay [2] and 7% in assay [3]. Further, the outcome in assay [5], in assay [6], in assay [7] and in assay [8] was inactive.
Turning to `CN(C)c1ccc(N2C(N)=NC(N)=NC23CCCC3)cc1`, the growth inhibition in assay [1] was 0%; in assay [4], 97% (active). The inhibition is 1% in assay [2] and -2% in assay [3]. Also, the result in assay [5], in assay [6], in assay [7] and in assay [8] was inactive.
As for `Cc1ccccc1NC(=O)NC1CCN(CCCCCNC(=O)/C=C/c2ccc(Cl)c(Cl)c2)CC1`, the growth inhibition was 20% in assay [1] and 102% (active) in assay [4]. Besides, the inhibition in assay [2] is 13%; in assay [3] it was -6%. In addition, the outcome in assay [5], in assay [6], in assay [7] and in assay [8] was inactive.
In the case of `NC(N)=NN=CC(=O)Nc1ccc(Br)cc1`, the figures for the growth inhibition in assay [1] and in assay [4] were 1% and 100% (active), respectively. Further, the inhibition is 5% in assay [2] and 0% in assay [3]. In addition, the outcome in assay [5], in assay [6], in assay [7] and in assay [8] was inactive.
Consider `Cc1nc(N)nc(N)c1-c1ccc(Br)c([N+](=O)[O-])c1`, for which the results for the growth inhibition in assay [1] and in assay [4] were 2% and 95% (active), respectively. The figures for the inhibition in assay [2] and in assay [3] were 64% (active) and 2%, respectively. For the same compound, the outcome in assay [5], in assay [6], in assay [7] and in assay [8] was inactive.
In the case of `O=C(Nc1nccs1)c1cn(-c2ccccc2)nc1-c1ccc(Cl)s1`, the growth inhibition in assay [1] was 18%; in assay [4], 96% (active). Further, the results for the inhibition in assay [2] and in assay [3] were 9% and 0%, respectively. Further, the outcome in assay [5], in assay [6], in assay [7] and in assay [8] was inactive.
As to `CCC(C)c1ccc(NC(=O)c2ccc(S(=O)(=O)Nc3ccc(OC)c(N4CCN(CC5CC5)CC4)c3)cc2)cc1` (stereo not given), the growth inhibition in assay [1] is 17%; in assay [4] it was 94% (active). Further, the figures for the inhibition in assay [2] and in assay [3] were 24% and -2%, respectively. Besides, the outcome in assay [5], in assay [6], in assay [7] and in assay [8] was inactive.
As for `Nc1c(Cl)cc(C(O)CNCCCCCOCCc2ccc3ccccc3n2)cc1Cl` (stereo not given), the growth inhibition was 97% (active) in assay [1] and 98% (active) in assay [4]. The inhibition was 9% in assay [2] and -1% in assay [3]. Further, the result in assay [5], in assay [6], in assay [7] and in assay [8] was inactive.
Take `COc1ccc(NC(=O)[C@H](Cc2ccccc2)Nc2cc(C)nc(NCCN3CCCC3)n2)cc1`: the growth inhibition in assay [1] was 3%; in assay [4], 97% (active). Moreover, the inhibition is 15% in assay [2] and -2% in assay [3]. Also, the result in assay [5], in assay [6], in assay [7] and in assay [8] was inactive.
With `Cc1nn(-c2ccccc2)nc1C(=O)N(Cc1ccc(-c2ccc(CNCCc3ccc(S(C)(=O)=O)cc3)cn2)cc1)C(C)CN(C)C` (stereo not given), the values for the growth inhibition in assay [1] and in assay [4] were 87% (active) and 101% (active), respectively. For the same compound, the inhibition in assay [2] is 25%; in assay [3], -8%. Moreover, the outcome in assay [5], in assay [6], in assay [7] and in assay [8] was inactive.
`O=C(Nc1ccc2c(c1)OCO2)c1cc(-c2cccnc2)cnc1NCc1ccc2c(c1)OCO2`: the results for the growth inhibition in assay [1] and in assay [4] were 1% and 87% (active), respectively. In addition, the inhibition in assay [2] and in assay [3] was 2% each time. The result in assay [5], in assay [6], in assay [7] and in assay [8] was inactive.
Consider `O=S(=O)(c1cc(Cl)sc1Cl)N(CCC(O)(C(F)(F)F)C(F)(F)F)Cc1cccc(O)c1`, for which the growth inhibition in assay [1] is 97% (active); in assay [4] it was 98% (active). Also, the inhibition was -4% in assay [2] and 5% in assay [3]. Moreover, the outcome in assay [5], in assay [6], in assay [7] and in assay [8] was inactive.
For the compound `CCCCC(=O)Nc1ccc(Nc2nc(C)cc(N3CCCC3)n2)cc1`, the figures for the growth inhibition in assay [1] and in assay [4] were 67% (active) and 101% (active), respectively. For the same compound, the inhibition in assay [2] was 38%; in assay [3], 4%. In addition, the outcome in assay [5], in assay [6], in assay [7] and in assay [8] was inactive.

Broadly, the inhibition is the change of the read-out against control, counted positive when it falls.
